Reference: PubChem BioAssay
Where “and” joins values, the source holds several entries; their conditions need not be identical. Identical values can stand only once. Calls of active or inactive are those of the source.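 Rule for the calls, unless noted: active = compounds whose cell count with miR-34 switched on is under 0.7 times the count with it off; inactive = the rest.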

Columns and labels:
[1] = tested on: Hepatitis C virus NS3 helicase; experiment: HCV NS3 helicase inhibitors, primary screen, biochemical, fluorescence polarization, LOPAC1280 library (AID 687035; in the data active = inhibition above about 37%); conditions: Purified HCV NS3 helicase, Cy5-dT15 ssDNA binding fluorescence polarization; stronger effect = higher value; concentration not given here
[2] = Cy5 fluorescence quenching or enhancement artefacts, artefact control for HCV NS3 helicase inhibitor project, biochemical, LOPAC1280 (AID 687037; call rule not given here); conditions: Cy5-DNA-NS3h complex fluorescence interference counterscreen
[3] = sensitizers of A549 cells to miR-34 induction, primary screen, imaging, A549 dox-inducible miR-34, nuclei and caspase counts (AID 1347080); conditions: A549 miR-34 inducible, Hoechst nuclei count, 48 h
[4] = phospholipid biosynthesis inhibitors in animal cells, primary screen, cell-based, LOPAC library, screen 4 (AID 1347384; call rule not given here); conditions: phospholipid biosynthesis inhibition screen, at 10 µM
[5] = viability rescue of complex I mutant cybrids, primary screen, cell-based, galactose medium, ATP luminescence (AID 1645843;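 active = z-score of at least 1.8 in each of two replicates, scored against plate mean and spread of sample wells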;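 note: positive z means more ATP and so rescue of galactose-driven cybrid death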); conditions: complex I mutant cybrid cells, 72 h, stronger effect = higher value
[6] = circadian clock period modulators, cell-based, LOPAC library, luminescence reporter (AID 2774; call rule not given here;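 note: values are relative to mean of DMSO wells on each plate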); conditions: circadian reporter cells, at 7 µM, actives lie on both sides
[7] = hESC survival regulators, cell-based (AID 493140; call rule not given here;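 note: cells exposed to compounds for four days before counting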); conditions: human embryonic stem cell survival screen; stronger effect = higher value
[8] = inhibitors of Cryptococcus chitosan production, flow cytometry, Cibacron Brilliant Red staining (AID 1347148; call rule not given here;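 note: compound exposure lasted three days at 37 degrees C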); conditions: Cryptococcus neoformans chitosan, stronger effect = lower value; at 10 µM unless noted
[9] = survival rescue of mitochondrial mutant cells in low glucose, primary screen, MELAS cybrids, Rieske KO mouse fibroblasts, CellTiter-Glo (AID 1508586;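 active = mean z-score across replicates of 1.96 or higher in either the MELAS or the Rieske mutant cell line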;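 note: z relative to plate mean and SD of compound and empty wells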)
[10] = measured here: relative caspase fold change +Dox/-Dox
[11] = measured here: total cells with miR-34 induction, stronger effect = lower value
[12] = measured here: total cells without miR-34 induction
[13] = stronger effect = lower value, cell number ratio, induced over uninduced
[14] = MELAS cybrid survival, CellTiter-Glo 48 h, stronger effect = higher value
[15] = Rieske KO mouse fibroblast survival, CellTiter-Glo 72 h

## CN1CC[C@@]2(C)c3cc(OC(=O)Nc4ccccc4)ccc3N(C)[C@@H]12
[1]
  inhibition: -3% (inactive)
[2]
  fluorescence ratio (interference): 1 (inactive)
[3]; stronger effect = lower value
  fold change: 0.963 (inactive)
[3]; [10]
  fold change: 1.22
[3]; [11]
  cell count: 10200
[3]; [12]
  cell count: 10600
[4]
  outcome: inactive
[5]
  z-score: -0.985 (inactive)

## CCCCCCCCCCCCCC(=O)O[C@@H]1[C@@H](C)[C@@]2(O)[C@@H](C=C(CO)C[C@@]3(O)C(=O)C(C)=C[C@@H]23)C2C(C)(C)[C@@]21OC(C)=O (stereo not given in full)
[6]
  period change: -1.74 h (active)
[1]
  inhibition: -2% (inactive)
[2]
  fluorescence ratio (interference): 1 (inactive)
[3]; [13]
  fold change: 0.676 (active)
[3]; [10]
  fold change: 1.62
[3]; [11]
  cell count: 418
[3]; [12]
  cell count: 618
[4]
  outcome: inactive
[5]
  z-score: -1.38 (inactive)

## CCCCCCCCCCCCCCCCOC[C@@H](COP(=O)([O-])OCC[N+](C)(C)C)OC(C)=O
[7]
  survival: 78.6 (inactive)
[3]; stronger effect = lower value
  fold change: 0.883 (inactive)
[3]; [10]
  fold change: 0.996
[3]; [11]
  cell count: 4960
[3]; [12]
  cell count: 5620
[8]
  fold fluorescence: 4.51 (inactive) and 4.92 (inactive)

## C[C@]12CCC(=O)C(O)=C1CC[C@@H]1[C@H]2CC[C@]2(C)C(=O)CC[C@@H]12
[3]; stronger effect = lower value
  fold change: 0.879 (inactive)
[3]; [10]
  fold change: 0.764
[3]; [11]
  cell count: 8100
[3]; [12]
  cell count: 9210
[9]; [14]
  z-score: -0.345 (inactive)
[9]; [15]
  z-score: 0.332

## CCN1C[C@]2(OC(=O)c3ccccc3NC(C)=O)CCC(OC)[C@]34C1C(C[C@H]23)[C@@]1(O)CC(OC)[C@H]2C[C@H]4[C@]1(O)C2OC (stereo not given in full)
[3]; stronger effect = lower value
  fold change: 0.952 (inactive)
[3]; [10]
  fold change: 0.833
[3]; [11]
  cell count: 7310
[3]; [12]
  cell count: 7680
[9]; [14]
  z-score: -0.466 (inactive)
[9]; [15]
  z-score: -0.118

## CC(=Cc1csc(C)n1)C1CC2OC2CCCC(C)C(O)C(C)C(=O)C(C)(C)C(O)CC(=O)O1 (stereo not given)
[3]; [13]
  fold change: 1.08 (inactive)
[3]; [10]
  fold change: 1.17
[3]; [11]
  cell count: 1520
[3]; [12]
  cell count: 1410
[9]; [14]
  z-score: 1.25 (inactive)
[9]; [15]
  z-score: 0.224

## Cc1ccc(-n2nccn2)c(C(=O)N2CCN(c3nc4cc(Cl)ccc4o3)CCC2C)c1 (stereo not given)
[3]; stronger effect = lower value
  fold change: 0.837 (inactive)
[3]; [10]
  fold change: 0.399
[3]; [11]
  cell count: 6970
[3]; [12]
  cell count: 8330
[9]; [14]
  z-score: -0.269 (inactive)
[9]; [15]
  z-score: -2.87

## CC(=Cc1csc(C)n1)C1CC2O[C@]2(C)CCCC(C)C(O)C(C)C(=O)C(C)(C)C(O)CC(=O)O1 (stereo not given in full)
[3]; [13]
  fold change: 1.08 (inactive)
[3]; [10]
  fold change: 0.662
[3]; [11]
  cell count: 1610
[3]; [12]
  cell count: 1500
[9]; [14]
  z-score: 1.69 (inactive)
[9]; [15]
  z-score: -0.237

## C=CCN1CC[C@]23c4c5ccc(O)c4O[C@H]2C(=O)CC[C@@]3(O)C1C5
[3]; stronger effect = lower value
  fold change: 0.942 (inactive)
[3]; [10]
  fold change: 1.73
[3]; [11]
  cell count: 7860
[3]; [12]
  cell count: 8350
[9]; [14]
  z-score: 0.0762 (inactive)
[9]; [15]
  z-score: -0.34

## C[C@]12CCC(O)CC1=CC[C@@H]1[C@H]2CC[C@]2(C)C(=O)CC[C@@H]12 (stereo not given in full)
[3]; stronger effect = lower value
  fold change: 0.867 (inactive)
[3]; [10]
  fold change: 0.858
[3]; [11]
  cell count: 8270
[3]; [12]
  cell count: 9530
[9]; [14]
  z-score: -0.412 (inactive)
[9]; [15]
  z-score: 0.289
